Structures can show the parent of a compound that is named as a salt. ± gives the standard error. The whole screen tested about 1,300 compounds, of which about 130 (10%) showed an effect of 50% or more. Only a selection was taken, and strong results are over-represented in it overall.
System: Trichoderma virens ATCC 9645
Assay: growth yield (OD600) with compound + IPBC relative to untreated control; higher = less growth inhibition
Conditions: compound concentration: 100 uM, IPBC concentration: 200 ng/ml
In short: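 Trichoderma virens ATCC 9645 spores from 7-day potato dextrose agar plates were suspended in potato dextrose broth at 15,000 spores ml^−1. Aliquots of 100 μl with library compounds at 100 μM final, with or without a co-applied biocide at 200 ng ml^−1, were grown in 96-well plates at 30 °C. OD600 was read at 40 h and 72 h on a BioTek EL800. Growth is expressed relative to the control without either agent, as means of duplicate screens.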

Row | Structure (SMILES) | growth yield (40 h) | growth yield (72 h)
1 | CC(C)(C)NC[C@H](O)c1ccc(O)c(CO)c1 [Levalbuterol hydrochloride] + CCCCNC(=O)OCC#CI [3-iodo-2-propynyl butylcarbamate (IPBC)] | 86.2 ± 2.4% | 90.3 ± 2.6%
2 | Nc1ncn(C2OC(CO)C(O)C2O)c(=O)n1 (stereo unspecified) [Azacytidine-5] + CCCCNC(=O)OCC#CI [3-iodo-2-propynyl butylcarbamate (IPBC)] | 67.2 ± 3% | 91.9 ± 1.1%
3 | Cc1c(OCC(F)(F)F)ccnc1C[S+]([O-])c1nc2ccccc2[nH]1 (stereo unspecified) [Lansoprazole] + CCCCNC(=O)OCC#CI [3-iodo-2-propynyl butylcarbamate (IPBC)] | 68.1 ± 2.1% | 91.87 ± 0.21%
4 | C#CCN(C)CCCOc1ccc(Cl)cc1Cl [Clorgyline hydrochloride] + CCCCNC(=O)OCC#CI [3-iodo-2-propynyl butylcarbamate (IPBC)] | 60.36 ± 0.32% | 87.2 ± 2.2%
5 | CC(=O)OC1CN2CCC1CC2 (stereo unspecified) [Aceclidine Hydrochloride] + CCCCNC(=O)OCC#CI [3-iodo-2-propynyl butylcarbamate (IPBC)] | 80.85 ± 0.79% | 86.84 ± 0.21%
6 | Oc1cc(Cl)ccc1Oc1ccc(Cl)cc1Cl [Triclosan] + CCCCNC(=O)OCC#CI [3-iodo-2-propynyl butylcarbamate (IPBC)] | 3.02 ± 0.16% | 2.2 ± 0.1%
7 | Oc1c(I)cc(Cl)c2cccnc12 [Clioquinol] + CCCCNC(=O)OCC#CI [3-iodo-2-propynyl butylcarbamate (IPBC)] | 11.4% | 5.66 ± 0.21%
8 | CC(C)n1c(/C=C/C(O)CC(O)CC(=O)O)c(-c2ccc(F)cc2)c2ccccc21 (stereo unspecified) [Fluvastatin sodium salt] + CCCCNC(=O)OCC#CI [3-iodo-2-propynyl butylcarbamate (IPBC)] | 13.8 ± 0.48% | 33.9 ± 0.52%
9 | OCc1cc(C(O)CNCCCCCCOCCCCc2ccccc2)ccc1O (stereo unspecified) [Salmeterol] + CCCCNC(=O)OCC#CI [3-iodo-2-propynyl butylcarbamate (IPBC)] | 34.9 ± 1.6% | 75.1 ± 3.4%
10 | C1N2CN3CN1CN(C2)C3 [Methenamine] + CCCCNC(=O)OCC#CI [3-iodo-2-propynyl butylcarbamate (IPBC)] | 89 ± 1.3% | 93.13 ± 0.84%
11 | C=CC[C@]1(O)CC[C@H]2[C@@H]3CCC4=CC(=O)CCC4=C3C=C[C@@]21C [Altrenogest] + CCCCNC(=O)OCC#CI [3-iodo-2-propynyl butylcarbamate (IPBC)] | 96.6 ± 1.6% | 93.8 ± 2.3%
12 | Oc1c(Cl)cc(Cl)c2cccnc12 [Chloroxine] + CCCCNC(=O)OCC#CI [3-iodo-2-propynyl butylcarbamate (IPBC)] | 1.27 ± 0.95% | 1.89 ± 0.21%
13 | CN(C)CCN(Cc1ccccc1)c1ccccn1 [Tripelennamine hydrochloride] + CCCCNC(=O)OCC#CI [3-iodo-2-propynyl butylcarbamate (IPBC)] | 95 ± 3.5% | 95.2 ± 1.9%
14 | CN1[C@@H]2CC[C@H]1C[C@@H](OC(c1ccccc1)c1ccccc1)C2 [Benztropine mesylate] + CCCCNC(=O)OCC#CI [3-iodo-2-propynyl butylcarbamate (IPBC)] | 84.7 ± 2.1% | 96.1 ± 4.4%
15 | CO/N=C(\C(=O)N[C@@H]1C(=O)N2C(C(=O)O)=C(COC(N)=O)CS[C@H]12)c1ccco1 [Cefuroxime sodium salt] + CCCCNC(=O)OCC#CI [3-iodo-2-propynyl butylcarbamate (IPBC)] | 92.13 ± 0.64% | 92.2 ± 2%
16 | CC[C@H]1OC(=O)[C@H](C)[C@@H](O[C@H]2C[C@@](C)(OC)[C@@H](O)[C@H](C)O2)[C@H](C)[C@@H](O[C@@H]2O[C@H](C)C[C@H](N(C)C)[C@H]2O)[C@](C)(O)C[C@@H](C)C(=O)[C@H](C)[C@@H](O)[C@]1(C)O [Erythromycin] + CCCCNC(=O)OCC#CI [3-iodo-2-propynyl butylcarbamate (IPBC)] | 45.3 ± 0.79% | 50.8 ± 0.84%
17 | CC[N+](C)(CC)CCC[n+]1c(-c2ccccc2)c2cc(N)ccc2c2ccc(N)cc21 [Propidium iodide] + CCCCNC(=O)OCC#CI [3-iodo-2-propynyl butylcarbamate (IPBC)] | 8.1 ± 5.6% | 12.7 ± 0.32%
18 | CC(C)(CO)C(O)C(=O)NCCCO (stereo unspecified) [Panthenol (D)] + CCCCNC(=O)OCC#CI [3-iodo-2-propynyl butylcarbamate (IPBC)] | 87.2 ± 0.48% | 90.09 ± 0.52%
19 | CC[C@H]1OC(=O)[C@H](C)[C@@H](O[C@H]2C[C@@](C)(OC)[C@@H](O)[C@H](C)O2)[C@H](C)[C@@H](O[C@@H]2O[C@H](C)C[C@H](N(C)C)[C@H]2O)[C@](C)(O)C[C@@H](C)CN(C)[C@H](C)[C@@H](O)[C@]1(C)O [Azithromycin] + CCCCNC(=O)OCC#CI [3-iodo-2-propynyl butylcarbamate (IPBC)] | 108.7 ± 0.95% | 106 ± 0.32%

Row | Structure (SMILES) | growth yield (40 h) | growth yield (72 h)
20 | CC(C)(C)NC(=O)[C@H]1CC[C@H]2[C@@H]3CC[C@H]4NC(=O)C=C[C@]4(C)[C@H]3CC[C@]12C [Finasteride] + CCCCNC(=O)OCC#CI [3-iodo-2-propynyl butylcarbamate (IPBC)] | 84.2 ± 7.9% | 87.5 ± 6.7%
21 | N[C@@H](C(=O)N[C@@H]1C(=O)N2C(C(=O)O)=C(Cl)CS[C@H]12)c1ccccc1 [Cefaclor hydrate] + CCCCNC(=O)OCC#CI [3-iodo-2-propynyl butylcarbamate (IPBC)] | 92.9 ± 8.1% | 96.7 ± 4%
22 | Nc1ccc(/N=N/c2ccccc2)c(N)n1 [Phenazopyridine hydrochloride] + CCCCNC(=O)OCC#CI [3-iodo-2-propynyl butylcarbamate (IPBC)] | 7.15 ± 0.48% | 13.5 ± 1.8%
23 | CC(C)c1c(C(=O)Nc2ccccc2)c(-c2ccccc2)c(-c2ccc(F)cc2)n1CC[C@@H](O)C[C@@H](O)CC(=O)O [Atorvastatin] + CCCCNC(=O)OCC#CI [3-iodo-2-propynyl butylcarbamate (IPBC)] | 69.3 ± 2.2% | 79.5 ± 1.3%
24 | Cc1c(O)c(=O)n(-c2ccccc2)n1C [Antipyrine, 4-hydroxy] + CCCCNC(=O)OCC#CI [3-iodo-2-propynyl butylcarbamate (IPBC)] | 91.5 ± 2.2% | 92.2 ± 1.4%
25 | CC(C)(C)NCC(O)c1ccc(O)c(CO)c1 (stereo unspecified) [Salbutamol] + CCCCNC(=O)OCC#CI [3-iodo-2-propynyl butylcarbamate (IPBC)] | 85.93 ± 0.16% | 93 ± 0.94%
26 | CNS(=O)(=O)Cc1ccc2[nH]cc(CCN(C)C)c2c1 [Sumatriptan succinate] + CCCCNC(=O)OCC#CI [3-iodo-2-propynyl butylcarbamate (IPBC)] | 92 ± 11% | 91.3 ± 7.7%
27 | Cc1cn([C@H]2C=C[C@@H](CO)O2)c(=O)[nH]c1=O [Stavudine] + CCCCNC(=O)OCC#CI [3-iodo-2-propynyl butylcarbamate (IPBC)] | 98.5 ± 15% | 97.6 ± 9.5%
28 | CC(C(=O)O)c1ccc2c(c1)Cc1cccnc1O2 (stereo unspecified) [Pranoprofen] + CCCCNC(=O)OCC#CI [3-iodo-2-propynyl butylcarbamate (IPBC)] | 92 ± 8.7% | 90.6 ± 3.8%
29 | Nc1c2ccccc2nc2ccccc12 [Aminacrine] + CCCCNC(=O)OCC#CI [3-iodo-2-propynyl butylcarbamate (IPBC)] | 85.5 ± 5.4% | 96.3 ± 3.4%
30 | O=C(O)C[C@H](O)C[C@H](O)/C=C/c1c(C2CC2)nc2ccccc2c1-c1ccc(F)cc1 [Pitavastatin calcium] + CCCCNC(=O)OCC#CI [3-iodo-2-propynyl butylcarbamate (IPBC)] | 14 ± 2.2% | 39.4 ± 3.4%
31 | CC(=C(CCO)SSCC1CCCO1)N(C=O)Cc1cnc(C)nc1N (stereo in doubt) [Fursultiamine Hydrochloride] + CCCCNC(=O)OCC#CI [3-iodo-2-propynyl butylcarbamate (IPBC)] | 104 ± 4.3% | 102 ± 3.2%
32 | CCCCS(=O)(=O)N[C@@H](Cc1ccc(OCCCCC2CCNCC2)cc1)C(=O)O [Tirofiban hydrochloride] + CCCCNC(=O)OCC#CI [3-iodo-2-propynyl butylcarbamate (IPBC)] | 85.5 ± 1.9% | 91.3 ± 0.94%
33 | Cc1cccc(C)c1NC1=NCCCS1 [Xylazine] + CCCCNC(=O)OCC#CI [3-iodo-2-propynyl butylcarbamate (IPBC)] | 84.3 ± 4.3% | 88.8 ± 2.8%
34 | CCCCCN(C)CCC(O)(P(=O)(O)O)P(=O)(O)O [Ibandronate sodium] + CCCCNC(=O)OCC#CI [3-iodo-2-propynyl butylcarbamate (IPBC)] | 87.84 ± 0.48% | 96.8 ± 0.94%
35 | COc1ccc(CN2CCNCC2)c(OC)c1OC [Trimetazidine dihydrochloride] + CCCCNC(=O)OCC#CI [3-iodo-2-propynyl butylcarbamate (IPBC)] | 85 ± 2.1% | 91.87 ± 0.42%
36 | CN1CCC2(C)c3cc(O)ccc3N(C)C12 (single isomer, unassigned; (-)) [(-)-Eseroline fumarate salt] + CCCCNC(=O)OCC#CI [3-iodo-2-propynyl butylcarbamate (IPBC)] | 85 ± 4.9% | 90.6 ± 2.1%
37 | CC[C@H]1OC(=O)[C@H](C)[C@@H](O[C@H]2C[C@@](C)(OC)[C@@H](O)[C@H](C)O2)[C@H](C)[C@@H](O[C@@H]2O[C@H](C)C[C@H](N(C)C)[C@H]2O)[C@](C)(OC)C[C@@H](C)C(=O)[C@H](C)[C@@H](O)[C@]1(C)O [Clarithromycin] + CCCCNC(=O)OCC#CI [3-iodo-2-propynyl butylcarbamate (IPBC)] | 91.65 ± 0.79% | 92.1%
38 | C[C@H](CCC(=O)O)[C@H]1CC[C@H]2[C@@H]3[C@@H](O)C[C@@H]4C[C@H](O)CC[C@]4(C)[C@H]3CC[C@]12C [Urosiol] + CCCCNC(=O)OCC#CI [3-iodo-2-propynyl butylcarbamate (IPBC)] | 104 ± 12% | 99.7 ± 5.1%

Source: the supplement of paper PMC8007513
